Test results as given in the OligoGym collection.

What was measured:
Test in all cases: pooled miR-30 sensor sort-seq; sequence = guide strand
Conditions in all cases: shRNA
KRTAP10-10 = target: KRTAP10-10
KRTAP13-1 = target: KRTAP13-1
KRTAP13-2 = target: KRTAP13-2
KRTAP10-2 = target: KRTAP10-2
KRT86 = target: KRT86
Note: reference of the scale not given here.

In the case of TTAGTTCTGCAGAACTTGGGTC, the sensor-assay potency score (higher = more potent) (KRTAP10-10) is reported as 0.494.

Work on TCCAACGCCATAGCCCAGGGAA yielded a sensor-assay potency score (higher = more potent) (KRTAP13-1) of -1.31.

Work on TTGTTACAGACGGGCACGCAGC yielded a sensor-assay potency score (higher = more potent) (KRTAP10-10) of -1.52.

Sequence AGGTAGTCACCACAGGAGCGGG has a sensor-assay potency score (higher = more potent) (KRTAP13-2) of -1.51.

For AAGAGGATGACTCAGAGCAGGT, the sensor-assay potency score (higher = more potent) (KRTAP10-2) was -1.29.

CAGCACACAGCTTTGCAGCAGA gave a sensor-assay potency score (higher = more potent) (KRTAP10-2) of -2.3.

Sequence AAGACTCGGAGCAGGTAGGCAC has a sensor-assay potency score (higher = more potent) (KRTAP10-10) of -0.677.

TGGTCTGTAGCAAGAAGACTGG gave a sensor-assay potency score (higher = more potent) (KRTAP13-1) of -0.92.

Work on TAGACTGCTGGTAGCATGGGGT yielded a sensor-assay potency score (higher = more potent) (KRTAP10-10) of -0.566.

ACACAGCAGATGGACTTGCAGC showed a sensor-assay potency score (higher = more potent) (KRTAP10-2) of -1.45.

With TACACAGCAGATGGACTTGCAG the sensor-assay potency score (higher = more potent) (KRTAP10-2) was -0.914.

TAGAATAAGAGGCTAATTCTTT gave a sensor-assay potency score (higher = more potent) (KRTAP13-1) of -0.634.

TAGACCTGGTTGCTGGGGTAGG gave a sensor-assay potency score (higher = more potent) (KRTAP13-1) of -1.13.

In the case of TTGCAGCAGACGGACACACAGC, the sensor-assay potency score (higher = more potent) (KRTAP10-2) is reported as -1.17.

AAGCACACAGGCTTGTTACAGA was tested, and the sensor-assay potency score (higher = more potent) (KRTAP10-10) was -0.517.

With TAGCATGGGGTTGTGCAGGAGC the sensor-assay potency score (higher = more potent) (KRTAP10-10) was -0.83.

Sequence TGGGCACGCAGCACACAGCTTT has a sensor-assay potency score (higher = more potent) (KRTAP10-2) of -1.18.

In the case of TAACCCAGGGATCTGAAGCCAC, the sensor-assay potency score (higher = more potent) (KRTAP13-1) is reported as -0.898.

Work on TCGTCTTGCAAGGACTGCAGAG yielded a sensor-assay potency score (higher = more potent) (KRTAP13-2) of -0.616.

TGGGCAGTCGACTACCCGCCAA gave a sensor-assay potency score (higher = more potent) (KRTAP10-10) of -1.3.

AGCAGGACTGCTGACACGGGGA was tested, and the sensor-assay potency score (higher = more potent) (KRTAP10-2) was -1.24.

Sequence TGGCCTGAGGAAAAGCTGCAGG has a sensor-assay potency score (higher = more potent) (KRTAP10-2) of -1.08.

Sequence TAGCAGACGGACTTAGAGCAGA has a sensor-assay potency score (higher = more potent) (KRTAP10-10) of -0.81.

In the case of AATGTCATCGTACTGTGCCTTG, the sensor-assay potency score (higher = more potent) (KRT86) is reported as -0.754.

With TGGTAGCATGGGGTTGTGCAGG the sensor-assay potency score (higher = more potent) (KRTAP10-10) was -1.66.

AGCATGAAGAGGATGACTCAGA showed a sensor-assay potency score (higher = more potent) (KRTAP10-2) of -1.89.

TAGCAAGAAGACTGGCAGCTCC showed a sensor-assay potency score (higher = more potent) (KRTAP13-1) of -0.434.

Sequence AACAGGTACACAGCAGATGGAC has a sensor-assay potency score (higher = more potent) (KRTAP10-2) of -1.3.

TCTGTAGCAAGAAGACTGGCAG showed a sensor-assay potency score (higher = more potent) (KRTAP13-1) of 0.163.

Work on TAGGCACGAAGCACACAGGCTT yielded a sensor-assay potency score (higher = more potent) (KRTAP10-10) of 0.129.
